Where “and” joins values, the source holds several entries; their conditions need not be identical. Equal values may be shown once. Inconclusive results are not listed. Some structures have more than one record in an assay (separate samples or runs), and their calls can disagree. Calls of active or inactive are those of the source. Unless noted, calls follow the shape of the dose curve; as a rule, active = well fitted curve in the direction sought with a large enough effect in the repeat runs; inconclusive = weak or mixed curves; inactive = no such curve, though single readings can be large; an effect the other way counts as inactive or inconclusive.
Columns and labels:
[1] = qHTS assay to identify small molecule agonists of the hypoxia (HIF-1) signaling pathway - cell viability counter screen (AID 1224844; calls by dose curve; also: nearly all actives have a fitted effect of over 50% in size; also: potency is read from the fitted curve at half-maximal effect)
In short: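 HRE-bla ME-180; 0.5% dFBS; cpd 17 h, 37C, 5% CO2; CellTiter-Glo lum., 30 min RT, post-FRET read, same wells.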

[2] = qHTS assay to identify small molecule agonists of H2AX (AID 1224845; active = well fitted activation curve with a large enough effect in the signal ratio in the repeat runs, not every such curve was filed as active; the % refers to the signal ratio)
In short: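 Phospho-H2AX Ser139 measured by HTRF (ex 320 nm; em 665 and 620 nm) after 24 hr antibody incubation. Compounds, 15 concentrations, 0.76% DMSO, were applied to CHO-K1 cells for 3hr at 37C before lysis.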

[3] = qHTS assay to identify small molecule agonists of the hypoxia (HIF-1) signaling pathway (AID 1224846; active = well fitted activation curve with a large enough effect in the signal ratio in the repeat runs, not every such curve was filed as active; the % refers to the signal ratio)
In short: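 Reporter induction in HRE-bla ME-180 cells is taken as agonism: cells sit 5 hrs after plating, receive compounds or DMSO only, incubate 17 hrs at 37C under 5% CO2, and are loaded with CCF4-AM for beta-lactamase FRET measurement.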

[4] = qHTS assay to identify small molecule agonists of H2AX - cell viability counter screen (AID 1224847; calls by dose curve; also: top concentration of the series differs between compounds; nearly all actives have a fitted effect of over 30% in size)
In short: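 Compounds tested at 15 concentrations were incubated 3 hr at 37C with wild-type CHO-K1 cells; cellular ATP-based luminescence (CellTiter-Glo) indicated viability.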

[5] = qHTS RealTime-Glo MT Cell Viability Assay in HepG2 cells - 24 hour (AID 1224867); also: nearly all actives have a fitted effect of over 50% in size
In short: (§1)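 HepG2 cells (600/well) were dispensed with RealTime-Glo reagents, incubated 5 h at 37 °C, then treated with compounds in DMSO for up to 40 h. Nonlytic NanoLuc luminescence reflecting viable cells was read at each stated time point.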

[6] = qHTS RealTime-Glo MT Cell Viability Assay in HEK293 cells - 32 hour (AID 1224868); also: nearly all actives have a fitted effect of over 50% in size; also: potency is read from the fitted curve at half-maximal effect
In short: (§2)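 HEK293 cells seeded with NanoLuc/prosubstrate reagent, rested 5 h at 37 C, then dosed and kept at 37 C up to 40 h. Nonlytic real-time luminescence from viable cells read at 0, 8, 16, 24, 32 and 40 h.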

[7] = A CellTox Green Cytotoxicity Assay to monitor cytotoxicity in HEK293 cells - 0 hour (AID 1224869); also: nearly all actives have a fitted effect of over 50% in size; also: potency is read from the fitted curve at half-maximal effect
In short: (§3)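 Tox21 screen in HEK293: membrane-impermeant cyanine dye fluoresces on binding dead-cell DNA; compound pinned 5 h post-seeding, plates held at 37 C, signal read repeatedly through 40 h.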

[8] = qHTS RealTime-Glo MT Cell Viability Assay in HepG2 cells - 40 hour (AID 1224870); also: nearly all actives have a fitted effect of over 50% in size; also: potency is read from the fitted curve at half-maximal effect
In short: (§4)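 Real-time viability: cells seeded at 600 per well together with NanoLuc and cell-permeant prosubstrate, compounds added after 5 h incubation. Luminescence tracked at 0, 8, 16, 24, 32 and 40 h of exposure.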

[9] = A CellTox Green Cytotoxicity Assay to monitor cytotoxicity in HEK293 cells - 40 hour (AID 1224871); also: nearly all actives have a fitted effect of over 45% in size
In short: as §3

[10] = qHTS RealTime-Glo MT Cell Viability Assay in HEK293 cells - 16 hour (AID 1224872); also: nearly all actives have a fitted effect of over 50% in size; also: potency is read from the fitted curve at half-maximal effect
In short: as §2

[11] = qHTS RealTime-Glo MT Cell Viability Assay in HepG2 cells - 8 hour (AID 1224873); also: nearly all actives have a fitted effect of over 55% in size
In short: as §4

[12] = qHTS RealTime-Glo MT Cell Viability Assay in HEK293 cells - 40 hour (AID 1224874); conditions: RealTime-Glo luminescence; max response: stronger effect = lower value; also: nearly all actives have a fitted effect of over 50% in size; also: potency is read from the fitted curve at half-maximal effect
In short: (§5)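 HEK293 + NanoLuc + prosubstrate, 600 cells/well; 5 h, 37 C/5% CO2; compound 23 nL in DMSO by pintool; 37 C; luminescence read at 0, 8, 16, 24, 32 and 40 h time points.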

[13] = A CellTox Green Cytotoxicity Assay to monitor cytotoxicity in HEK293 cells - 24 hour (AID 1224875); also: nearly all actives have a fitted effect of over 45% in size
In short: as §3

[14] = A CellTox Green Cytotoxicity Assay to monitor cytotoxicity in HepG2 cells - 16 hour (AID 1224876); also: nearly all actives have a fitted effect of over 45% in size; also: potency is read from the fitted curve at half-maximal effect
In short: (§6)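 Measurements at 0, 8, 16, 24, 32 and 40 h of treatment captured CellTox Green fluorescence in HepG2 cells that had been co-plated with reagent and preincubated 5 h at 37 C/5% CO2.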

[15] = qHTS RealTime-Glo MT Cell Viability Assay in HepG2 cells - 32 hour (AID 1224877); also: nearly all actives have a fitted effect of over 55% in size; also: potency is read from the fitted curve at half-maximal effect
In short: as §1

[16] = A CellTox Green Cytotoxicity Assay to monitor cytotoxicity in HepG2 cells - 24 hour (AID 1224878); also: nearly all actives have a fitted effect of over 45% in size; also: potency is read from the fitted curve at half-maximal effect
In short: as §6

[17] = A CellTox Green Cytotoxicity Assay to monitor cytotoxicity in HepG2 cells - 40 hour (AID 1224879); also: nearly all actives have a fitted effect of over 40% in size; also: potency is read from the fitted curve at half-maximal effect
In short: as §6

[18] = qHTS RealTime-Glo MT Cell Viability Assay in HEK293 cells - 0 hour (AID 1224880); also: nearly all actives have a fitted effect of over 45% in size; also: potency is read from the fitted curve at half-maximal effect
In short: as §5

[19] = qHTS assay to identify small molecule antagonists of the estrogen related receptor (ERR) signaling pathway from Tox21 library (AID 1224848); also: nearly all actives have a fitted effect of over 50% in size; also: potency is read from the fitted curve at half-maximal effect
In short: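 Luciferase luminescence (ONE-Glo, 30 min room temperature) was the read-out. Cells of the NTP-supplied ERR line, 2,000 per well, were given 6 h at 37 C before compound addition in DMSO and 18 h exposure at 37 C.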

[20] = qHTS assay to identify small molecule agonists of the estrogen related receptor (ERR) signaling pathway from Tox21 library (AID 1224849; calls by dose curve; also: nearly all actives have a fitted effect of over 15% in size); conditions: ERR reporter cell line, ONE-Glo luciferase, 18 h
In short: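 Tox21 compounds tested for ERR agonism in an NTP reporter cell line: 18 h treatment at 37 C, then ONE-Glo luminescence.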
% is scaled to controls: 0 for no effect and ±100 for the full control effect.

CC(=O)CC/C=C(\C)CCC=C(C)C
inactive: Potency [1] | outcome [2] | Potency [3] | Potency [4] | Potency [5] | Potency [6] | Potency [7] | Potency [8] | Potency [9] | Potency [10] | Potency [11] | max response [12] 1.02% and 0.97% | Potency [13] | Potency [14] | Potency [15] | Potency [16] | Potency [17] | Potency [18]

O=P(O)(O)O
inactive: Potency [1] | outcome [2] | Potency [3] | Potency [4] | Potency [5] | Potency [6] | Potency [7] | Potency [8] | Potency [9] | Potency [10] | Potency [11] | max response [12] -1.49% and 1.49% | Potency [13] | Potency [14] | Potency [15] | Potency [16] | Potency [17]

COc1ccccc1/C=C/C=O
inactive: Potency [1] | outcome [2] | Potency [3] | Potency [4] | Potency [5] | Potency [7] | Potency [8] | Potency [10] | Potency [11] | Potency [13] | Potency [15] | Potency [16] | Potency [17] | Potency [18]

C[C@]12CC[C@H]3[C@@H](CCC4=CC(=O)CC[C@@]43C)[C@@H]1CC[C@@H]2C(=O)CO
active: Potency [19] 27.3 µM and 26.6 µM | Potency [6] 24.5 µM | Potency [12] 38.9 µM | Potency [18] 17.4 µM
inactive: Potency [1] | outcome [2] | Potency [4] | activity change, positive = activation ([20]; at 42.5 µM (top of the series)) -34.2% | activity change, positive = activation ([20]; at 92.4 µM (top of the series)) -55.9% | Potency [5] | Potency [7] | Potency [8] | Potency [9] | Potency [11] | Potency [13] | Potency [14] | Potency [15] | Potency [16] | Potency [17]

OC1CCCCCCCCCCC1
active: Potency [14] 38.9 µM | Potency [16] 49.5 µM and 43.6 µM | Potency [17] 49.5 µM
inactive and 43.6 µM (active): Potency [7]
inactive: Potency [1] | outcome [2] | Potency [3] | Potency [4] | Potency [5] | Potency [6] | Potency [8] | Potency [10] | Potency [11] | max response [12] -5.96% and 2.11% | Potency [15]

CC(C)=CCCC(C)CCO (configuration not stated)
inactive: Potency [1] | outcome [2] | Potency [3] | Potency [4] | Potency [5] | Potency [6] | Potency [7] | Potency [8] | Potency [9] | Potency [10] | Potency [11] | max response [12] -3.95% and 4.54% | Potency [13] | Potency [14] | Potency [15] | Potency [16] | Potency [17] | Potency [18]

Cc1c(C(N)=O)cc([N+](=O)[O-])cc1[N+](=O)[O-]
inactive: Potency [1] | outcome [2] | Potency [3] | Potency [4] | Potency [5] | Potency [6] | Potency [7] | Potency [8] | Potency [9] | Potency [10] | Potency [11] | max response [12] 1.58% and 7.25% | Potency [13] | Potency [15] | Potency [16] | Potency [17]

c1ccc(Nc2ccccc2)cc1
inactive: Potency [1] | outcome [2] | Potency [3] | activity change, positive = activation ([20]; at 92.4 µM (top of the series)) -73.5% and -5.69% | Potency [5] | Potency [7] | Potency [11] | max response [12] 12.7% | Potency [14]
38.9 µM (active) and inactive: Potency [15]
17.4 µM (active) and inactive: Potency [10]
19.5 µM (active) and inactive: Potency [6]
27.3 µM (active) and inactive: Potency [19]
43.6 µM (active) and inactive: Potency [8]
active: Potency [12] 19.5 µM | Potency [16] 43.6 µM | Potency [17] 34.7 µM

OC[C@H]1O[C@@H]2O[C@H]3[C@H](O)[C@@H](O)[C@@H](O[C@H]4[C@H](O)[C@@H](O)[C@@H](O[C@H]5[C@H](O)[C@@H](O)[C@@H](O[C@H]6[C@H](O)[C@@H](O)[C@@H](O[C@H]7[C@H](O)[C@@H](O)[C@@H](O[C@H]8[C@H](O)[C@@H](O)[C@@H](O[C@H]1[C@H](O)[C@H]2O)O[C@@H]8CO)O[C@@H]7CO)O[C@@H]6CO)O[C@@H]5CO)O[C@@H]4CO)O[C@@H]3CO
inactive: Potency [1] | outcome [2] | Potency [3] | Potency [4] | Potency [5] | Potency [6] | Potency [7] | Potency [8] | Potency [9] | Potency [10] | Potency [11] | max response [12] 3.33% | Potency [13] | Potency [14] | Potency [15] | Potency [16] | Potency [17] | Potency [18]

CCCCOCCOCCO
inactive: Potency [1] | outcome [2] | Potency [3] | Potency [4] | Potency [5] | Potency [6] | Potency [7] | Potency [8] | Potency [9] | Potency [10] | Potency [11] | max response [12] 0.043% and 0.397% | Potency [13] | Potency [14] | Potency [15] | Potency [16] | Potency [17] | Potency [18]

Nc1ncn([C@@H]2O[C@H](CO)[C@@H](O)[C@H]2O)c(=O)n1
active: Potency [1] 13.8 µM | Potency [19] 864 nM and 1.19 µM
inactive: outcome [2] | Potency [4] | activity change, positive = activation ([20]; at 42.5 µM (top of the series)) -50.1% | activity change, positive = activation ([20]; at 92.4 µM (top of the series)) -55.9% | Potency [5] | Potency [6] | Potency [7] | Potency [8] | Potency [9] | Potency [10] | Potency [11] | max response [12] -27.7% and 4.66% | Potency [13] | Potency [15] | Potency [16] | Potency [17]

O=Cc1ccccc1O
inactive: Potency [1] | outcome [2] | Potency [3] | Potency [4] | Potency [5] | Potency [6] | Potency [7] | Potency [8] | Potency [9] | Potency [10] | Potency [11] | max response [12] 3.18% and 0.0852% | Potency [13] | Potency [15] | Potency [16] | Potency [17] | Potency [18]

O=S(=O)(O)c1ccc(O)cc1
inactive: Potency [1] | outcome [2] | Potency [3] | Potency [4] | Potency [5] | Potency [6] | Potency [7] | Potency [8] | Potency [10] | Potency [11] | max response [12] 9.46% and 3.12% | Potency [13] | Potency [14] | Potency [15] | Potency [16] | Potency [17] | Potency [18]
